Sampled rows, rich in hits. Any-hit rate of the full collection: about 2.3%.
Rango-impB inh = qHTS Assay for Inhibitors of Rango (Ran-regulated importin-beta cargo) - Importin beta complex formation; Rango CFP/YFP FRET sensor + importin beta, 45 min; AID 540263, 2011; Importin subunit beta-1 (Homo sapiens), Q14974; Potency, µM (titrated, usually from 92.2 µM), for inactives: top-dose inhibition of complex formation; 340,000 tested, 0.031% active; calls by dose curve;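 further: 0% = DMSO wells and 100% = buffer wells lacking importin beta; nearly all actives have a fitted effect of over 15% in size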
Target sequence (Q14974 whole entry, looked up): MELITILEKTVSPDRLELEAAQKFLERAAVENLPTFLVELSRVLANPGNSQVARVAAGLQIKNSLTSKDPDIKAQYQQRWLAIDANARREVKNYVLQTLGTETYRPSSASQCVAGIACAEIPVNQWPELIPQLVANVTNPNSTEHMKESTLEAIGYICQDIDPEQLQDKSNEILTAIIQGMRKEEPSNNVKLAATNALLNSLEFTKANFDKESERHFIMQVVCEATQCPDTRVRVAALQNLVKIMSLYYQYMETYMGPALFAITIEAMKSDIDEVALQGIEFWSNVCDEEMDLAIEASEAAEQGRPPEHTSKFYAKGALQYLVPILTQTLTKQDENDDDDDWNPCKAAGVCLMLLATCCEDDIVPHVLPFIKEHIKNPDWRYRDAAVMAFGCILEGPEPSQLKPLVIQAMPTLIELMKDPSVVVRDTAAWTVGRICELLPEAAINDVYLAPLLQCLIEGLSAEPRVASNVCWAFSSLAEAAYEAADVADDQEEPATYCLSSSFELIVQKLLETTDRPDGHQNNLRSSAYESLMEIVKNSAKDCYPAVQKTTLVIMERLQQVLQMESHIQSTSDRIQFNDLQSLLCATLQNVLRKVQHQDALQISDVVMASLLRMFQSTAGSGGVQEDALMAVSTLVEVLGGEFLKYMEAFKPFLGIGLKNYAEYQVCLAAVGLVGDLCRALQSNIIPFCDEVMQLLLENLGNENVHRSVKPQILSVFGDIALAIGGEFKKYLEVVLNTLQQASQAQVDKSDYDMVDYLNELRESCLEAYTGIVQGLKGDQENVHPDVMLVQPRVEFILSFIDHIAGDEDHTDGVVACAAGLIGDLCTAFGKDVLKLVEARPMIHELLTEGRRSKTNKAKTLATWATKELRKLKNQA
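Inhibition scored from the CFP 486 nm/YFP 530 nm FRET ratio 45 min after adding 0.125 microM importin beta to 50 nM Rango biosensor preincubated 5 min with compound (room temperature, PBS with DTT, Tween-20, BSA). No-importin wells as positive control.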
Rango dissoc inh = qHTS Assay for Inhibitors of RanGTP induced Rango (Ran-regulated importin-beta cargo) - Importin beta complex dissociation; Snurportin-1 (Homo sapiens) + GTP-binding nuclear protein Ran (Homo sapiens) + Importin …; Biochemical FRET Rango-importin beta, RanGTP-induced dissociation; Potency, µM (doses to about 46.1 µM), for the others: at the top dose activity change, negative = inhibition; 340,000 tested, 0.071% active; AID 540253, 2011; calls by dose curve; further: % of control where 0% means no effect; nearly all actives have a fitted effect of over 45% in size
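Compounds preincubate 5 min with complex of recombinant Rango and importin beta in PBS with 1 mM DTT. Ran (0.6 uM) loaded with 2 mM GTP plus 0.2 uM RCC1 starts dissociation; FRET is recorded 45 min later.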
Nrf2 block = Nrf2 qHTS screen for inhibitors | A549 ARE-Fluc reporter, luciferase luminescence, 18-24 h | Potency, µM (doses to about 46 µM), for the others: top-dose activity change, negative = inhibition, usual class: inhibitors | 360,000 tested, 2.1% active | AID 504444, 2011; further: on the % scale 0 is the no-effect control and ±100 the full control effect; nearly all actives have a fitted effect of over 60% in size
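Nrf2 function is reported as luminescence of an ARE-controlled luciferase in A549 cells. Compounds were tested at several concentrations, and a CellTiter-Fluor read on the same wells flagged cytotoxicity.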
Nrf2 activator = qHTS of Nrf2 Activators; Potency, µM (titrated, usually from 46.1 µM), inactives show at the top dose activation, usual class: activators; AID 624171, 2012; AREc32 ARE-luciferase reporter (MCF7-derived line), luminescence, 24 h; 410,000 tested, 0.31% active; further: % of control where 0% means no effect; nearly all actives have a fitted effect of over 65% in size
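Reporter line AREc32 (ARE-Fluc), seeded overnight in OPTI-MEM with 5% FBS; compound pin-transferred, 24 hr at 37 deg C, 5% CO2; luminescent read-out.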
A549 tox = Nrf2 qHTS screen for inhibitors: counterscreen for cytotoxicity | A549 ARE-Fluc cells, CellTiter-Fluor viability, 18-24 h | Potency, µM (highest dose often 46 µM), inactives show at the top dose activity change, negative = cytotoxicity, usual class: inhibitors | 390,000 tested, 0.16% active | AID 504648, 2011; further: on the % scale 0 is the no-effect control and ±100 the full control effect
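A549 ARE-Fluc cells in 5% FBS OPTI-MEM, 5000 cells/well, rested 2 h then exposed to compounds in concentration-response for 18-24 h at 37 °C. Viability by CellTiter-Fluor fluorescence (Ex 405/Em 525) after 30 min; luciferase luminescence (BugLite, 15 min, RT) read afterwards.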
Starred values were filed as active, the others as inactive; ? = inconclusive; / = no result given. Unless noted, the call rests on the fitted dose curve; in most records, active means well fitted curve in the direction sought with a large enough effect; inconclusive means small, poorly fitted or top-dose-only effect, or another doubt; inactive means no such curve, though single readings can be large; an effect the other way counts as inactive or inconclusive. Potency means the concentration at half of the fitted maximal effect.

SMILES	Rango-impB inh	Rango dissoc inh	Nrf2 block	Nrf2 activator	A549 tox
CC1=C(c2ccc(C)c(C)c2)S(=O)(=O)N(Cc2ccc(C(=O)NCc3ccccc3F)cc2)C1=O	/	/	-6%	0%	0%
O=C(NC(Nc1nc2ccc([N+](=O)[O-])cc2s1)(C(F)(F)F)C(F)(F)F)c1cccnc1	?	?	5.8µM*	-1%	7.3µM*
COc1cccc(/C=C2\SC(=O)N(CC(=O)NC3C=CS(=O)(=O)C3)C2=O)c1 (centres undefined)	-1%	-3%	10%	16µM*	0%
Cc1cc(C)cc(NC(=O)C(NS(=O)(=O)c2cccc3nsnc23)c2ccccc2)c1 (centres undefined)	/	/	-3%	1%	4%
COc1ccc(NC(=O)/C(=C\c2ccc(OC)c(OC)c2)NC(=O)c2ccco2)cc1	3%	5%	10%	0%	-10%
CC(=O)Nc1ccccc1N(CC(O)Cn1c2ccccc2c2ccccc21)S(=O)(=O)c1ccc(C)cc1 (centres undefined)	0%	8%	26µM*	0%	-22%
c1ccc(-c2cn(-c3ccccc3)c3[n+]2CCS3)cc1	4%	12%	?	-1%	-12%
COc1ccc(C2c3c(ncn(CCc4ccccc4)c3=N)Oc3ccc4ccccc4c32)cc1OC (centres undefined)	/	/	-6%	/	-14%
CCN(Cc1ccccc1)S(=O)(=O)c1ccc(C(=O)Nc2nnc(C)o2)cc1	-2%	-1%	13µM*	-1%	-10%
CCc1cccc(C)c1NC(=O)c1cnn(-c2ccc(OC)cc2)c1C1CCN(C(=O)OC(C)(C)C)CC1	/	/	23µM*	-1%	-15%
O=C(c1ccc2c(=O)n(-c3ccccc3)c(=O)[nH]c2c1)N1CCN(Cc2cccs2)CC1	/	/	3%	/	7%
CCOc1ccc(CCNC(=O)c2cc3c(-c4ccccc4F)nn(C)c3s2)cc1OCC	/	/	18µM*	1%	-7%
Cc1nc(-c2ccc(S(=O)(=O)N3CCN(C(c4ccccc4)c4ccccc4)CC3)s2)cs1	?	-11%	3%	-2%	8%
Cc1ccc(Oc2cc([N+](=O)[O-])cc3c2C(=O)Nc2ccccc2O3)cc1	11%	3%	15µM*	10%	-8%
COc1ccc(Nc2cc(C)c3cc(NC(=O)COc4cccc(C)c4)ccc3n2)cc1	/	/	?	0%	-18%
Cc1nn(C)cc1C1C2=C(CC(C)(C)CC2=O)N(c2ccccc2)C2=C1C(=O)CC(C)(C)C2	?	8.2µM*	0%	0%	0%
c1ccc(N=Nc2cn[nH]c2-c2ccco2)cc1	0%	8%	25%	10µM*	-7%
CC(NC(=S)NC1CCCCC1)c1ccc(C(C)(C)C)cc1 (centres undefined)	2%	-1%	?	5%	1%
O=c1c2ccccc2ncn1CCCSc1ccccc1	1%	10%	23µM*	4%	?
CCCn1c(SCc2nc(-c3ccc(OC)c(OC)c3)no2)nnc1-c1ccccc1	/	/	?	5%	-2%
CC(c1ccccc1)N(C)C(=O)CSc1nnc(C2CC2)n1C1CC1 (centres undefined)	-1%	4%	2%	0%	0%
CC(Oc1cccc(Cl)c1)C(=O)Nc1nc(-c2ccccn2)cs1 (centres undefined)	-2%	-17%	16µM*	?	?
CCOc1ccc(/C=C/c2nc(C#N)c(N3CCC(C)CC3)o2)cc1	/	/	25%	2%	1%
COC(=O)C[C@H]1C[C@H]2c3cc(NS(=O)(=O)c4ccc(OC)cc4)ccc3O[C@H]2[C@H](CO)O1	/	/	/	0%	/
COc1ccc(N2CCN(C(=O)COC(=O)c3cccc(S(=O)(=O)Nc4cccc(C)c4)c3)CC2)cc1	?	-17%	26µM*	0%	-5%
SMILES	Rango-impB inh	Rango dissoc inh	Nrf2 block	Nrf2 activator	A549 tox
Cc1[nH]c2ccc(C(=O)Nc3ccncc3)cc2c1C	-3%	8%	12µM*	4%	-3%
NCCC(=O)Nc1cccc(-c2nn3c(=O)cc(N4CCNCC4)nc3s2)c1	/	/	-6%	/	3%
CCN(CC)C(=O)Cn1c(=O)n(-c2ccc(OC)cc2OC)c(=O)c2c(C)c(C(=O)N(CC)CC)sc21	/	/	/	1%	1%
O=C(COc1cccc(F)c1)Nc1nc(-c2cccnc2)cs1	1%	-12%	1%	1%	8%
C=C1CC2(OC1=O)c1ccccc1CCc1ccccc12	2%	0%	16µM*	?	?
CC(=O)Nc1ccc(N=C(C2=C(O)c3ccccc3C2=O)c2ccccc2)cc1	0%	17%	21µM*	10%	21µM*
O=C(NC(=S)Nc1cccc(NC(=S)NC(=O)c2ccco2)n1)c1ccco1	?	-14%	24%	6.3µM*	7%
CC(C)CC(=O)Nc1c(C(=O)N2CCN(c3ccccc3F)CC2)oc2ccccc12	/	/	26µM*	1%	-12%
COc1ccc(NC(C)C(=O)N/N=C/c2ccc([N+](=O)[O-])s2)cc1 (centres undefined)	-1%	2%	21µM*	0%	?
COc1ccc(C2Nc3ccccc3C(=O)N2Cc2ccco2)cc1COc1ccc(N)cc1 (centres undefined)	/	/	-8%	/	-15%
Cc1ccc(Cn2c(=O)c3cccnc3n(CC(=O)Nc3cccc(C(F)(F)F)c3)c2=O)cc1	-6%	3%	5.8µM*	5%	5%
Cc1cc(F)ccc1S(=O)(=O)N1CCC2(CC1)OCCN2S(=O)(=O)c1cccs1	-3%	3%	12µM*	2%	-12%
O=C(OCC#CCSc1nnc(-c2cccc3ccccc23)o1)c1ccc(F)cc1F	/	/	23%	/	-5%
COc1ccc(NS(=O)(=O)c2c(C)cc(C)cc2C)cn1	-6%	-7%	-8%	0%	-11%
O=C(Nc1cccnc1)C12CC3CC(CC(C3)C1)C2	0%	1%	?	-1%	-4%
Cc1cccc(-c2nnc3n2N=C(c2ccccc2)CS3)c1	0%	16%	?	2%	-3%
Cc1nnsc1C(=O)NC1CCCc2c1cnn2-c1ccccc1F (centres undefined)	1%	20%	2.1µM*	2%	-16%
CCN(C(=O)C1CCN(c2nc(-c3ccc(OC)cc3)no2)CC1)c1ccc(OC)cc1	-1%	-1%	13µM*	1%	-9%
